Measurements reported in the supplement of paper PMC11732987, “Enantioselective OTUD7B fragment discovery through chemoproteomics screening and high-throughput optimisation” (Communications Chemistry, 2025).

Columns and labels:
Assay in all cases: log2 ratio of Biotin-Ahx-Ub-VS probe labelling (fragment/DMSO); higher = less target engagement (more negative = stronger competition), active = hit call of the paper (q ≤ 0.05, log2 ratio ≤ -1)
Conditions in all cases: compound concentration: 200 uM; treatment time: 3 h
USP34 = USP34 (UniProt Q70CQ2)
Method in brief: (§1)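 HEK293T lysate, 495 µg per sample in Tris/CHAPS/IGEPAL buffer with protease inhibitors, was treated in triplicate with fragment at 200 µM or vehicle for 3 h and then with Biotin-Ahx-Ub-VS at 0.5 µM final for 1 h. Labelled DUBs were NeutrAvidin-enriched, digested with LysC and trypsin, and run by diaPASEF LC-MS/MS. Spectronaut label-free quantities were global-median-normalised, and values are average log2 fragment/vehicle ratios by unpaired t-test on proteins with ≥2 unique peptides.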

USP36 = target: T1, USP36 (UniProt Q9P275)
T1 sequence (whole entry): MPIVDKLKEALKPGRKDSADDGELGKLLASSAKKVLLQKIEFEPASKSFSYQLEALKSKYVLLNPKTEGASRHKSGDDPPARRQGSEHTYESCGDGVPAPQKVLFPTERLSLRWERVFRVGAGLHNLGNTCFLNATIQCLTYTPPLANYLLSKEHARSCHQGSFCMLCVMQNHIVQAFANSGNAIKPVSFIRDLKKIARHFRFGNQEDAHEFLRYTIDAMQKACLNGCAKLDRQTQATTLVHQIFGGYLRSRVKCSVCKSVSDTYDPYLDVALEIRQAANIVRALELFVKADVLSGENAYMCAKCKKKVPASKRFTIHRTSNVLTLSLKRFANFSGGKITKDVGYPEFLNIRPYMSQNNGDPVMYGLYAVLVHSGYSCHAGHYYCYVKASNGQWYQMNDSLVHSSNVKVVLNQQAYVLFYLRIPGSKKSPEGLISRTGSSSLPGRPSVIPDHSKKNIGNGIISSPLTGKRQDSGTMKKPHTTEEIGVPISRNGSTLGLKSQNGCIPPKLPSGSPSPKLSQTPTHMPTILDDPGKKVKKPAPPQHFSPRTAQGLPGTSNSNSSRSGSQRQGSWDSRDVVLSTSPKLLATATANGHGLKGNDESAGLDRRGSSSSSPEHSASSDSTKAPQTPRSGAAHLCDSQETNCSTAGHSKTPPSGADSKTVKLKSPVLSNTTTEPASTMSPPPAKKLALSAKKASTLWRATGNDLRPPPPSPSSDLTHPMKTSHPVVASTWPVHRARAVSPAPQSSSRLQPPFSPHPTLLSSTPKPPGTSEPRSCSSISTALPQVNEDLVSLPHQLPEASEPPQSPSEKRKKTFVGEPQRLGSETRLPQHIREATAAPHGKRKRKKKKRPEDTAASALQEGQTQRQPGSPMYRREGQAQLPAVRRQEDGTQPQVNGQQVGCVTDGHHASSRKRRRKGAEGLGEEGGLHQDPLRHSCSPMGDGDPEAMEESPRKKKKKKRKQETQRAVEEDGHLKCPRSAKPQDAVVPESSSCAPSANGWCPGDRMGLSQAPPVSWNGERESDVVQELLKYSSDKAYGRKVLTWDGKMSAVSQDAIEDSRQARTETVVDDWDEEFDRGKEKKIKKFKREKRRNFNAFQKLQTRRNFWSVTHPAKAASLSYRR
Method in brief: as §1

USP38 = target: T2, USP38 (UniProt Q8NB14)
T2 sequence (whole entry): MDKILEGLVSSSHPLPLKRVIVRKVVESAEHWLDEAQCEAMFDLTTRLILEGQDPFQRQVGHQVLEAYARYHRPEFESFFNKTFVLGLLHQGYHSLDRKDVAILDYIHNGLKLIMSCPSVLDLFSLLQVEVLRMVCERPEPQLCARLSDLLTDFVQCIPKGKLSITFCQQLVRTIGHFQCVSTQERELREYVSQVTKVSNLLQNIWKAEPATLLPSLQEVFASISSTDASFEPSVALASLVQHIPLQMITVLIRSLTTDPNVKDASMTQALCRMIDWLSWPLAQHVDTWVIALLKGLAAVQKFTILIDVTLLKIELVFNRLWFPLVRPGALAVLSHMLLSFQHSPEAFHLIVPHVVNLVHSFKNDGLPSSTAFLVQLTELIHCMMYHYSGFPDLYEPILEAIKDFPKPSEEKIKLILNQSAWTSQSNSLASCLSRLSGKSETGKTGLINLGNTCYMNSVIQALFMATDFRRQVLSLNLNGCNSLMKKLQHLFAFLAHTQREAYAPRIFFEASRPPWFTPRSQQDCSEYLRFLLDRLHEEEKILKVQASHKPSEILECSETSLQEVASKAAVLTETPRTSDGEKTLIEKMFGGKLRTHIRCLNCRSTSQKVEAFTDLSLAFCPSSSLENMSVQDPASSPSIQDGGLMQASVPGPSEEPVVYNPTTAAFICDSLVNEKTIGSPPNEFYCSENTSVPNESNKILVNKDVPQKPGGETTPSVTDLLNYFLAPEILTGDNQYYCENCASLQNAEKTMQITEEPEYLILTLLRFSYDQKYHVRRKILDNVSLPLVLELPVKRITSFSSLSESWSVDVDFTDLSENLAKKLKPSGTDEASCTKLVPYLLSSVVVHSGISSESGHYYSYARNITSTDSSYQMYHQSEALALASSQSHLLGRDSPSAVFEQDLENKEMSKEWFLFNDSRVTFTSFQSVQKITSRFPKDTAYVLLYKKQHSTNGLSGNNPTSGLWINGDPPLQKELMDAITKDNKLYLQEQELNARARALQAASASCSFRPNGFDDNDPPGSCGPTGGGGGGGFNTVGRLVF
Method in brief: as §1

USP39 = target: T3, USP39 (UniProt Q53GS9)
T3 sequence (whole entry): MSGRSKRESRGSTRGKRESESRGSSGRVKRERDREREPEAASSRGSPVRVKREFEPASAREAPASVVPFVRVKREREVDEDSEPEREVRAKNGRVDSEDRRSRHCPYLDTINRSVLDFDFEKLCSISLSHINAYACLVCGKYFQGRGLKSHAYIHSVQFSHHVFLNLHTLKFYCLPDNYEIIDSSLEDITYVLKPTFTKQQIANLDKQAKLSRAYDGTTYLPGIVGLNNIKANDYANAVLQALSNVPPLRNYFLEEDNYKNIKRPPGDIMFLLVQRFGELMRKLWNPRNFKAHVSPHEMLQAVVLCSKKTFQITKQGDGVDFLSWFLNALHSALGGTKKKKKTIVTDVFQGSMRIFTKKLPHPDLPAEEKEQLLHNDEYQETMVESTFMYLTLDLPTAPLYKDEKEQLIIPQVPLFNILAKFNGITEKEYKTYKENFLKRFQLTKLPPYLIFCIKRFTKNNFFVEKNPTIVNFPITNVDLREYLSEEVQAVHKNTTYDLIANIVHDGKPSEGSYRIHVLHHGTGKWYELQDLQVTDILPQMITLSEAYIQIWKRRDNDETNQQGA
Method in brief: as §1

USP4 = target: T4, USP4 (UniProt Q13107)
T4 sequence (whole entry): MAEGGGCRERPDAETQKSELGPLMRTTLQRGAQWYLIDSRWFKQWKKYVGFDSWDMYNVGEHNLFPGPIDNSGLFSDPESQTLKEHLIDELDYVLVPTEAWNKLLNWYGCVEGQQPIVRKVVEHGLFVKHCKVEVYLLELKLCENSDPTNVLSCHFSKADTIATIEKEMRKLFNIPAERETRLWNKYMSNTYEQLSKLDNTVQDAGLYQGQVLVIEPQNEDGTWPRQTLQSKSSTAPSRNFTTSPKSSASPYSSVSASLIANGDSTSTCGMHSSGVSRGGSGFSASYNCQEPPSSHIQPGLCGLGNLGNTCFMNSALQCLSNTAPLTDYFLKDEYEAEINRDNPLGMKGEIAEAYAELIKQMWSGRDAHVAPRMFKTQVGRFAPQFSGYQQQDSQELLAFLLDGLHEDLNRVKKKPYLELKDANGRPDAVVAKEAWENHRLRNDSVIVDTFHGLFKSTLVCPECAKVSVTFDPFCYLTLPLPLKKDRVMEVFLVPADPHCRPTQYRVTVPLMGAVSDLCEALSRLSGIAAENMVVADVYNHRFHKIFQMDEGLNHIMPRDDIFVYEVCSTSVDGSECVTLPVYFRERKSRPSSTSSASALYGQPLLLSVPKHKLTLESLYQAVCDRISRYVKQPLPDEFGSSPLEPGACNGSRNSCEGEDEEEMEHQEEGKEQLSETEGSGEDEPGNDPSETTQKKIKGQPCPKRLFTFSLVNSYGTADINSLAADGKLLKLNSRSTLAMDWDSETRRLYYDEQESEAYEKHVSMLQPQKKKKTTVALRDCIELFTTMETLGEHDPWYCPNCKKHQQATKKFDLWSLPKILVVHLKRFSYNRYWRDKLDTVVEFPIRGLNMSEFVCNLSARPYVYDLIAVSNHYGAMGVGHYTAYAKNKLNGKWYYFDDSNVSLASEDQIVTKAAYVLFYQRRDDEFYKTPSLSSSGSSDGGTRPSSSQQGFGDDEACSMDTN
Method in brief: as §1

Measured: log2 ratio of Biotin-Ahx-Ub-VS probe labelling

Sequence of USP34 (Q70CQ2 whole entry, the tested form may be a part): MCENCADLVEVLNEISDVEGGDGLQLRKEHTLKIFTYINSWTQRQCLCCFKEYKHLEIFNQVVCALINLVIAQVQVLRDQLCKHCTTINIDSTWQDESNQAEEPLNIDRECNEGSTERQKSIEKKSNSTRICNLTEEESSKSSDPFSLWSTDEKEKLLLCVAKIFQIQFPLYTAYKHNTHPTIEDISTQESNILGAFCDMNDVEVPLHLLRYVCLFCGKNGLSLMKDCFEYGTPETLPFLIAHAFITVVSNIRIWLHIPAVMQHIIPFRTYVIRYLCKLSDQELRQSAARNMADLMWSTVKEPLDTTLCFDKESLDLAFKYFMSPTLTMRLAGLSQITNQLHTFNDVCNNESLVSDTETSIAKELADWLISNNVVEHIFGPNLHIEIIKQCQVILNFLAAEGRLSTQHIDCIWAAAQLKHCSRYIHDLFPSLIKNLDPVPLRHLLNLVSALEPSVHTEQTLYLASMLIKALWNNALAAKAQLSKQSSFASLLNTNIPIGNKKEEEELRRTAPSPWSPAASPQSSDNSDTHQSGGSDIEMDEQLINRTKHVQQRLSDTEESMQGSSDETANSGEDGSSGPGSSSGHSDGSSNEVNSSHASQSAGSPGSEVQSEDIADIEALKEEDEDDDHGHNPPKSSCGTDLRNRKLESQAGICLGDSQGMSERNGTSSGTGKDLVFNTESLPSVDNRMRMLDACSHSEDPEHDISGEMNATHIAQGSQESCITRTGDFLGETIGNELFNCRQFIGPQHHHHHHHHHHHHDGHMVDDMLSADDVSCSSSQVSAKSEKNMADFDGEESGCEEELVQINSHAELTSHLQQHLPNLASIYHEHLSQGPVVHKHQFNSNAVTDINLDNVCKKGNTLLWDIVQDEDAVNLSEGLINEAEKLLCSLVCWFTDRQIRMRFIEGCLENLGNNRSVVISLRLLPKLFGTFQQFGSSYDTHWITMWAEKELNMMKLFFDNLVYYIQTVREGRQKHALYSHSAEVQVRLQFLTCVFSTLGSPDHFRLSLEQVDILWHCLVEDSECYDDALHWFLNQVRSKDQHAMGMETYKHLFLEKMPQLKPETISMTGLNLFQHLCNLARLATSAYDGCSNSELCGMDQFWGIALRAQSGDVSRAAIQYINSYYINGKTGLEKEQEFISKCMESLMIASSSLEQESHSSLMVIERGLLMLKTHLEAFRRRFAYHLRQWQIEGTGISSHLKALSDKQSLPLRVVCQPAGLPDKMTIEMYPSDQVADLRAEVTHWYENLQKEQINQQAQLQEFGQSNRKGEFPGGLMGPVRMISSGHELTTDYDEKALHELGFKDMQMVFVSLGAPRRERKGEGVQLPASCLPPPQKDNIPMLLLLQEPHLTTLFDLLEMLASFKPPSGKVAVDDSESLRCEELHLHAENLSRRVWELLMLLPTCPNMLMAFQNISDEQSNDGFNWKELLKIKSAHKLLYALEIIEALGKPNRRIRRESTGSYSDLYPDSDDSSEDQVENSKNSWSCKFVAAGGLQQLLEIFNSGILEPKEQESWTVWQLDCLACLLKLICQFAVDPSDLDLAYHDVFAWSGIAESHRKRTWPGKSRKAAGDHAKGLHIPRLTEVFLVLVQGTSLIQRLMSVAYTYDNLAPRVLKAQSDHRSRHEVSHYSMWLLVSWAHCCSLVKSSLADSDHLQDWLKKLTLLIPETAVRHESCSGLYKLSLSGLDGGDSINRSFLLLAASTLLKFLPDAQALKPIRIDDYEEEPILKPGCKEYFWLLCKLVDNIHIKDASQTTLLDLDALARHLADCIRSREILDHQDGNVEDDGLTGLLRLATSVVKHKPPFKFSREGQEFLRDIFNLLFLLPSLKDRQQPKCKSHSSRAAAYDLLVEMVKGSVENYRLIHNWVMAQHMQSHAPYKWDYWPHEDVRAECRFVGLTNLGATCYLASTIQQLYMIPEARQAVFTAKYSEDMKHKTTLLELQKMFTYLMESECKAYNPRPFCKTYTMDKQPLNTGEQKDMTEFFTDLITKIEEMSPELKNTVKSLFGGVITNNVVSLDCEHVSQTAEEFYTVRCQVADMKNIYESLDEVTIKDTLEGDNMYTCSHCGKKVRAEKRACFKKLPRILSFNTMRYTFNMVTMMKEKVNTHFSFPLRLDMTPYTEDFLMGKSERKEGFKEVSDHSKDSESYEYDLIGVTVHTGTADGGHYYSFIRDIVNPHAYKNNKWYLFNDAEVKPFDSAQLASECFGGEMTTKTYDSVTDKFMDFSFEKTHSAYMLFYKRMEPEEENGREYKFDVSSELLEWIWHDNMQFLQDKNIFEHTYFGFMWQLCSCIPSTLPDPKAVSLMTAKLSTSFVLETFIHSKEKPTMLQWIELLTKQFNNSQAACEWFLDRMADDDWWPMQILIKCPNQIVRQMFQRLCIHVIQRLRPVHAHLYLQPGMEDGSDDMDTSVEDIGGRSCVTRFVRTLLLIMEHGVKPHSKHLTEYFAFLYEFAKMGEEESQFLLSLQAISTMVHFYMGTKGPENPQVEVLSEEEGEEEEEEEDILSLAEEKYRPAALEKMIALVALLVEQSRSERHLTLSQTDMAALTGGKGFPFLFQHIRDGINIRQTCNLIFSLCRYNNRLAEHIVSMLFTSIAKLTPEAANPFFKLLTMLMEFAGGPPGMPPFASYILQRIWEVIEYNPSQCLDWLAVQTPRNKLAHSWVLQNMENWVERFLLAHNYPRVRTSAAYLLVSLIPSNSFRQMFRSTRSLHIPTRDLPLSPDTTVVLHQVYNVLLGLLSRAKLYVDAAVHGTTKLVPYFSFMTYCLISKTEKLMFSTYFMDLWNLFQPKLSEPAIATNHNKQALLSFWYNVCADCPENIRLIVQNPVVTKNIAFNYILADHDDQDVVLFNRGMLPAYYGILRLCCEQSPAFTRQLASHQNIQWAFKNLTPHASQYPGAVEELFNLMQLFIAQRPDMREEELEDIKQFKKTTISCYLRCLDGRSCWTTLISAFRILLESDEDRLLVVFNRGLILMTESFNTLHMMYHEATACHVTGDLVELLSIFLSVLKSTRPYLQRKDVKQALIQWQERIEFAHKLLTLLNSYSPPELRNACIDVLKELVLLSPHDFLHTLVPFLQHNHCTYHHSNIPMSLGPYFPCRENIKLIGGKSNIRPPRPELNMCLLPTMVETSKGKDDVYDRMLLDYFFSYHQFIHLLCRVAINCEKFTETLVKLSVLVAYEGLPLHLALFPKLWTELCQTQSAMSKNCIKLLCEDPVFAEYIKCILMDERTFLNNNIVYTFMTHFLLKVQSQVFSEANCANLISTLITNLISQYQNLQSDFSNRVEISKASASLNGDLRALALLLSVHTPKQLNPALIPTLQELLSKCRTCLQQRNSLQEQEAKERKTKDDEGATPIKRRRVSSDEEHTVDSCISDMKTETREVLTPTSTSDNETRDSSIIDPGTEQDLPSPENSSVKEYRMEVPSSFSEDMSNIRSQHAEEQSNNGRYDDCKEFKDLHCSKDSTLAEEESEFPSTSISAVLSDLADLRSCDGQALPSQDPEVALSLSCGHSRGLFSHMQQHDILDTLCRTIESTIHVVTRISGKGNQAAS

O=C(CCl)N1CCOC(CCc2ccccc2)C1 (stereo not given)
inactive: USP34 -0.338 | USP36 0.0399 | USP38 -0.227 | USP39 0.136 | USP4 -0.729
